# According to PubChem BioAssay (Tox21):
# Records with an inconclusive call do not appear. A number with no mark means an inactive call. The call rests on the fitted dose curve; in most records, active means well fitted activation curve with a large enough effect in the signal ratio in the repeat runs (not every such curve was filed as active); inconclusive means weak or mixed curves, or effect the other way; inactive means flat fitted curve, though single readings scatter; the % refers to the signal ratio.
# Test: qHTS assay to identify small molecule agonists of the endoplasmic reticulum stress response signaling pathway (AID 1159516)
# Details: ESRE-bla HeLa, ER stress beta-lactamase reporter, 5 h; series mostly up to 61 µM; activation: at the top concentration
# Source text: National Center for Advancing Translational Sciences [NCATS]
# NIH Chemical Genomics Center [NCGC]
# U.S. Environmental Protection Agency [EPA]
# National Institutes of Environmental Health Sciences [NIEHS]
# National Toxicology Program [NTP]
# U.S. Food and Drug Administration [FDA]
# Endoplasmic Reticulum (ER) plays an important role in cellular signaling, protein folding/maturation, stress response, lipid biosynthesis, calcium storage and release etc. Under stress conditions, proteins in ER misfold or unfold, and leading to the expression of ER stress responsive genes. ER stress has been associated with a variety of pathophysiological conditions such as cancer, inflammation, neurodegenerative diseases, diabetes, ischemic heart disease etc. To identify the compounds that induce ER stress response, an ER stress reporter cell line, CellSensor ESRE-bla HeLa (Life Technologies, Carlsbad, CA) containing a beta-lactamase reporter gene under control of the Endoplasmic reticulum Stress Response Element (ESRE) was used to screen Tox21 10K compound library.
# Tox21 Assay Protocol Summary:
# ESRE-bla HeLa cells were dispensed at 1,500 cells/6 uL of assay medium per well into black wall/clear-bottom 1536-well plates using a Multidrop Combi (ThermoFisher Scientific, Waltham, MA) dispenser. After the assay plates were incubated at 37 C and 5% CO2 for an overnight, 23 nL of compounds dissolved in DMSO, positive controls or DMSO only was transferred to the assay plate by a Pintool station (Kalypsys, San Diego, CA). The assay plates were incubated at 37 C and 5% CO2 for 5 hr. One uL of LiveBLAzer B/G FRET substrate (Life Technologies) was added using a Flying Reagent Dispenser (Aurora Discovery, San Diego, CA) and the plates were incubated at room temperature for 2 hr. Fluorescence intensity (405 nm excitation, 460 nm and 530 nm emissions) was measured using an Envision plate reader (PerkinElmer, Shelton, CT).
# On the % scale 0 is the no-effect control and ±100 the full control effect.
row,SMILES,activation
1,N[C@@H](Cc1ccc(O)cc1)C(=O)O,-0.0263% [at 6.95 µM]
2,O=C(O)CONC(=O)c1ccccc1,-2.98%
3,CC(C)(C)NC[C@H](O)COc1cccc2c1CCCC2=O,2.98%
4,COc1ccc2c(c1)c1c3n2CCN(C)C3=NCC1,5.15%
5,O/N=C/C=N/O,-0.207%
6,O=C(CCCCC(=O)Nc1c(I)cc(I)c(C(=O)O)c1I)Nc1c(I)cc(I)c(C(=O)O)c1I,-0.211%
7,CN1CCOC(c2ccccc2)c2ccccc2C1 (stereo not given),-3%
8,COc1nc(N)nc2nc[nH]c12,-0.872%
9,Cc1c(NC(=O)c2cccnc2)c(=O)n(-c2ccccc2)n1C,2.41%
10,CCCCCCCCCCCCCBr,2.81%
11,CCC[C@@H]1C[C@@H](C(=O)N[C@@H]([C@H]2O[C@H](SC)[C@H](O)[C@@H](O)[C@H]2O)[C@@H](C)O)N(C)C1,-0.464%
12,O=C(Cl)c1ccccc1[N+](=O)[O-],-0.686% [at 78.8 µM]
13,CC(C)[C@H]1CC[C@H](C)C[C@@H]1O,0.0556% [at 78.8 µM]
14,CC(C)CO,2.53% [at 78.8 µM]
15,O=C(CCCl)NCCc1ccccc1,-3.92%
16,O=C1c2ccccc2C(=O)c2cc(Cl)ccc21,0.175% [at 6.95 µM]
17,CCCCOC(=O)[C@H](C)O,-0.565%
18,CC(=O)C(C)O (stereo not given),0.0742%
19,CO[C@@]1(NC(=O)Cc2cccs2)C(=O)N2C(C(=O)O)=C(COC(N)=O)CS[C@@H]21,-0.484%
20,CC1OCCC1=O (stereo not given),0.173%

row,SMILES,activation
1,CC(C)Cn1cnc2c1c(=O)n(C)c(=O)n2C,0.279%
2,C=C(C)C1CC=C(C)C(=O)C1 (stereo not given),4.36%
3,CCOCCOCC,-0.013% [at 78.8 µM]
4,CCCCCC/C=C/C(=O)OC,-2.87%
5,CC(=O)Nc1ccc(OC(=O)c2ccccc2OC(C)=O)cc1,-0.895%
6,COC(=O)CCCCC(=O)O,0.937%
7,c1ccc2cnccc2c1,0.594%
8,CCCCCC(C)O (stereo not given),-2.36%
9,CC(C)OC(=O)OCOP(=O)(CO[C@H](C)Cn1cnc2c(N)ncnc21)OCOC(=O)OC(C)C,-0.132%
10,CCC(=O)Oc1ccc2c(c1)CC[C@@H]1[C@@H]2CC[C@@]2(C)[C@H]1C[C@@H](OC(=O)CC)[C@@H]2OC(=O)CC,0.46%
11,C=CCCCCCCCCC(=O)OCCCC,-1.53%
12,C=C(C)[C@@H]1CC=C(C)C(=O)C1,-1.32%
13,CC(C)NCC(O)c1ccc2ccccc2c1 (stereo not given),-0.423%
14,C/C(CC(C)C)=N\O,0.195%
15,CN(C)CC/C=C1/c2ccccc2COc2ccc(CC(=O)O)cc21,-0.551%
16,CCCCCCCCCOC(=O)CCCCC(=O)OCCCCCCC,0.796%
17,OCC1CCC(CO)CC1 (stereo not given),0.293% [at 78.8 µM]
18,Cc1ccc(N)cc1S(=O)(=O)O,-0.265%
19,CN(C)C(C)(C)CO,0.211%
20,NCCOCCN,-0.405%
